target: PEG-3 (UniProt Q6IN02); assay: inhibition of PEG-3 promoter-driven reporter – cell-based, HeLa, luciferase, CREF/GAPDH counter-screen panel, dose response (AID 624167); details: CREF/GAPDH counter-screens; HeLa PEG-Prom luciferase reporter, overnight, run 1, dose range 1, at 100 µM (top of the series) unless noted
Sequence (Q6IN02 whole entry, looked up): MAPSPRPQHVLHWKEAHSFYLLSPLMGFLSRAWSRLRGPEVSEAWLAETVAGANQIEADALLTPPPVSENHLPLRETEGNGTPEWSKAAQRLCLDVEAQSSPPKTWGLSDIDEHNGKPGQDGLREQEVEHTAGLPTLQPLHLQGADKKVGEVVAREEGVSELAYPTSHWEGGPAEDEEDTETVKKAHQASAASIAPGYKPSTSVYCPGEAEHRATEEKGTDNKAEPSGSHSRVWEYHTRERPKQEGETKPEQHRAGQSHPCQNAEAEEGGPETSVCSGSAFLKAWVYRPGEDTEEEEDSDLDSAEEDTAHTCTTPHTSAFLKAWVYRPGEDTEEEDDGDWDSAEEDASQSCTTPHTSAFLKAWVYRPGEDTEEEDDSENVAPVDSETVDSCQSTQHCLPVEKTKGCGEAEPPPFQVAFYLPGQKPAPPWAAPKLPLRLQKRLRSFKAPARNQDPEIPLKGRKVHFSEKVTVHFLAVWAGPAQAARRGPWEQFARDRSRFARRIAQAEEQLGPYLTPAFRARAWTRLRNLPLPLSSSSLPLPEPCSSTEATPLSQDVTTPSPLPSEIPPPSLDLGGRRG

Row | Compound | inhibition
1 | COC(CNC(=O)c1ccc2c3c(onc13)-c1ccccc1C2=O)OC | 102%
2 | CC(C)(C)OC(=O)CC(S(=O)(=O)c1ccccc1)S(=O)(=O)c1ccccc1 | 102%
3 | COCC(C)n1c(C)cc(C(=O)COC(=O)c2cccn2C)c1C (stereo not drawn) | 75.2%
4 | O=C(O)c1cccc(COc2ccccc2Cl)c1 | 96.7%
5 | COC(=O)c1ccc(Nc2cc(C)nc3ccc(C)cc23)cc1 | 98.7%
6 | CN(C)CCNC(=O)/C(=C/c1ccc(-c2ccc(Cl)cc2)o1)NC(=O)c1ccccc1 | 102%
7 | CCCCCCCCCC[N+](C)(C)CC/C=C1/c2ccccc2Sc2ccc(Cl)cc21 | 99.8%
8 | COc1cc(OC)c2cc(C(=O)N/N=C/c3ccccc3O)[nH]c2c1 | 95.8%
9 | CC(=O)NC(c1ccc(Cl)cc1Cl)c1ccc2cccnc2c1O (stereo not drawn) | 96.5%
10 | Cc1ccc2nc(C)cc(Nc3ccc([N+](=O)[O-])cc3)c2c1 | 102%
11 | CC(=O)OCCNc1cc(SCc2ccco2)c2nonc2c1[N+](=O)[O-] | 100%
12 | Cc1cccc(CN2C(=O)/C(=C\c3ccc(C(=O)NCCN4CCOCC4)cc3)Sc3ccccc32)c1 | 102%
13 | Cc1cc(C)c2nc(N(CCCN(C)C)C(=O)c3ccc(S(=O)(=O)N4CCCCCC4)cc3)sc2c1 | 102%
14 | CCCC(=O)NC(c1ccc(C)cc1)c1ccc2cccnc2c1O (stereo not drawn) | 96.2%
15 | COC(=O)c1cc(=O)n(Cc2ccco2)c(=Nc2ccc(F)cc2)s1 | 102%
16 | CC1(C)C(=O)C=CC(=O)C(C)(C)C(=O)C=CC(=O)C(C)(C)C2=CC=C(O2)C(C)(C)C(=O)C=CC1=O | 102%
17 | CN(C)CCNc1ncnc2c1sc1nc(N3CCOCC3)c3c(c12)CC(C)(C)SC3 | 98%
18 | Cc1cc(Sc2ncnc(N)c2[N+](=O)[O-])ncn1 | 102%
19 | O=C1C=CC(=O)N1c1ccc(-c2nc3ccccc3o2)cc1 | 99.3%
20 | CN(C)CCNc1ncnc2c1sc1nc(N3CCCC3)c3c(c12)CC(C)(C)OC3 | 99.7%

Row | Compound | inhibition
21 | CC(C)N1CCc2c(sc(NC(=O)c3cc4cc([N+](=O)[O-])ccc4s3)c2C(N)=O)C1 | 98.8%
22 | CC(C)CCCCCCCCCCCCC(=O)NCC(=O)NC1C(O)C(O)C(Nc2ncnc3nc[nH]c23)OC1C(O)CO (stereo not drawn) | 102%
23 | CC(NC(=O)c1ccc([N+](=O)[O-])o1)C12CC3CC(CC(C3)C1)C2 (stereo not drawn) | 99.4%
24 | CN(C)CC1CCC/C(=C\c2ccc(OC(=O)/C=C/c3ccccc3)cc2)C1=O (stereo not drawn) | 97.5%
25 | O=C1OCCC1Sc1nnc(-c2ccc(Cl)cc2Cl)o1 (stereo not drawn) | 92.6%
26 | CCN(CCO)c1ccc(N=Nc2cc(C)[nH]n2)cc1 | 95.5%
27 | O=C1/C(=C/c2ccccc2Cl)SC(=S)N1CCCC(=O)N(CCO)c1ccccc1 | 99.7%
28 | CN1CCC2(CC1)N=C(c1ccc(F)cc1)C(=S)N2C(=O)c1ccc(C(C)(C)C)cc1 | 102%
29 | CCC1CCCCN1S(=O)(=O)c1ccc(C(=O)N(CCCN(C)C)c2nc3cc4c(cc3s2)OCO4)cc1 (stereo not drawn) | 101%
30 | CCN1CCN(CCNC(=O)c2ccc(/C=C3\Sc4ccccc4N(Cc4ccccc4F)C3=O)cc2)CC1 | 102%
31 | O=C(Nc1nc2ccccc2[nH]1)c1ccccc1F | 97.3%
32 | Cn1nnnc1Sc1ncnc2scc(-c3ccsc3)c12 | 102%
33 | Cc1cc(C)c2sc(NNC(=O)c3ccc(S(=O)(=O)N4CCc5ccccc5C4)cc3)nc2c1 | 84.2%
34 | COc1cccc(NC(=O)CN(C)C(=O)c2cc(-c3ccc(F)cc3)nc3ccccc23)c1 | 102%
35 | CN(C)C(=O)c1cccc(-c2cnc3c(NC=O)cc(-c4cccc(C(F)(F)F)c4)cn23)c1 | 89.1%
36 | Cc1ccc(S(=O)(=O)N2CCCCC2)cc1C(=O)N(C)CC(=O)Nc1ccc(Cl)c(C(F)(F)F)c1 | 74.6%
37 | CS(=O)(=O)c1ccc(-c2sc3ccccc3c2C#CCCO)cc1 | 96%
38 | O=C(CNC(=O)C(c1ccccc1)c1ccccc1)N/N=C/c1ccc(O)cc1O | 53.4%
39 | CCCN1C=CC(=C2C(=O)c3ccccc3C2=O)C=C1 | 102%

target: PEG-3 (UniProt Q6IN02); assay: as above; details: CREF/GAPDH counter-screens; HeLa PEG-Prom luciferase reporter, overnight, run 2, dose range 1, at 100 µM (top of the series) unless noted

Row | Compound | inhibition
40 | COC(CNC(=O)c1ccc2c3c(onc13)-c1ccccc1C2=O)OC | 102%
41 | CC(C)(C)OC(=O)CC(S(=O)(=O)c1ccccc1)S(=O)(=O)c1ccccc1 | 101%
42 | COCC(C)n1c(C)cc(C(=O)COC(=O)c2cccn2C)c1C (stereo not drawn) | 83.3%
43 | O=C(O)c1cccc(COc2ccccc2Cl)c1 | 87.5%
44 | COC(=O)c1ccc(Nc2cc(C)nc3ccc(C)cc23)cc1 | 100%
45 | CN(C)CCNC(=O)/C(=C/c1ccc(-c2ccc(Cl)cc2)o1)NC(=O)c1ccccc1 | 98.6%
46 | CCCCCCCCCC[N+](C)(C)CC/C=C1/c2ccccc2Sc2ccc(Cl)cc21 | 101%
47 | COc1cc(OC)c2cc(C(=O)N/N=C/c3ccccc3O)[nH]c2c1 | 95.1%
48 | CC(=O)NC(c1ccc(Cl)cc1Cl)c1ccc2cccnc2c1O (stereo not drawn) | 96.7%
49 | Cc1ccc2nc(C)cc(Nc3ccc([N+](=O)[O-])cc3)c2c1 | 101%
50 | CC(=O)OCCNc1cc(SCc2ccco2)c2nonc2c1[N+](=O)[O-] | 98.1%
51 | Cc1cccc(CN2C(=O)/C(=C\c3ccc(C(=O)NCCN4CCOCC4)cc3)Sc3ccccc32)c1 | 99.5%
52 | Cc1cc(C)c2nc(N(CCCN(C)C)C(=O)c3ccc(S(=O)(=O)N4CCCCCC4)cc3)sc2c1 | 100%
53 | CCCC(=O)NC(c1ccc(C)cc1)c1ccc2cccnc2c1O (stereo not drawn) | 83.5%
54 | COC(=O)c1cc(=O)n(Cc2ccco2)c(=Nc2ccc(F)cc2)s1 | 102%
55 | CC1(C)C(=O)C=CC(=O)C(C)(C)C(=O)C=CC(=O)C(C)(C)C2=CC=C(O2)C(C)(C)C(=O)C=CC1=O | 98.9%
56 | CN(C)CCNc1ncnc2c1sc1nc(N3CCOCC3)c3c(c12)CC(C)(C)SC3 | 101%
57 | Cc1cc(Sc2ncnc(N)c2[N+](=O)[O-])ncn1 | 102%
58 | O=C1C=CC(=O)N1c1ccc(-c2nc3ccccc3o2)cc1 | 101%
59 | CN(C)CCNc1ncnc2c1sc1nc(N3CCCC3)c3c(c12)CC(C)(C)OC3 | 102%

Row | Compound | inhibition
60 | CC(C)N1CCc2c(sc(NC(=O)c3cc4cc([N+](=O)[O-])ccc4s3)c2C(N)=O)C1 | 101%
61 | CC(C)CCCCCCCCCCCCC(=O)NCC(=O)NC1C(O)C(O)C(Nc2ncnc3nc[nH]c23)OC1C(O)CO (stereo not drawn) | 98.2%
62 | CC(NC(=O)c1ccc([N+](=O)[O-])o1)C12CC3CC(CC(C3)C1)C2 (stereo not drawn) | 98.5%
63 | CN(C)CC1CCC/C(=C\c2ccc(OC(=O)/C=C/c3ccccc3)cc2)C1=O (stereo not drawn) | 102%
64 | O=C1OCCC1Sc1nnc(-c2ccc(Cl)cc2Cl)o1 (stereo not drawn) | 94.1%
65 | CCN(CCO)c1ccc(N=Nc2cc(C)[nH]n2)cc1 | 98.9%
66 | O=C1/C(=C/c2ccccc2Cl)SC(=S)N1CCCC(=O)N(CCO)c1ccccc1 | 102%
67 | CN1CCC2(CC1)N=C(c1ccc(F)cc1)C(=S)N2C(=O)c1ccc(C(C)(C)C)cc1 | 99%
68 | CCC1CCCCN1S(=O)(=O)c1ccc(C(=O)N(CCCN(C)C)c2nc3cc4c(cc3s2)OCO4)cc1 (stereo not drawn) | 96.1%
69 | CCN1CCN(CCNC(=O)c2ccc(/C=C3\Sc4ccccc4N(Cc4ccccc4F)C3=O)cc2)CC1 | 101%
70 | O=C(Nc1nc2ccccc2[nH]1)c1ccccc1F | 98.3%
71 | Cn1nnnc1Sc1ncnc2scc(-c3ccsc3)c12 | 102%
72 | Cc1cc(C)c2sc(NNC(=O)c3ccc(S(=O)(=O)N4CCc5ccccc5C4)cc3)nc2c1 | 94.7%
73 | COc1cccc(NC(=O)CN(C)C(=O)c2cc(-c3ccc(F)cc3)nc3ccccc23)c1 | 99.1%
74 | CN(C)C(=O)c1cccc(-c2cnc3c(NC=O)cc(-c4cccc(C(F)(F)F)c4)cn23)c1 | 93.6%
75 | Cc1ccc(S(=O)(=O)N2CCCCC2)cc1C(=O)N(C)CC(=O)Nc1ccc(Cl)c(C(F)(F)F)c1 | 60.6%
76 | CS(=O)(=O)c1ccc(-c2sc3ccccc3c2C#CCCO)cc1 | 97.9%
77 | O=C(CNC(=O)C(c1ccccc1)c1ccccc1)N/N=C/c1ccc(O)cc1O | 52.3%
78 | CCCN1C=CC(=C2C(=O)c3ccccc3C2=O)C=C1 | 98.2%
